Common to all, as to test: log2 ratio of Biotin-Ahx-Ub-VS probe labelling (fragment/DMSO); higher = less target engagement (more negative = stronger competition), active = hit call of the paper (q ≤ 0.05, log2 ratio ≤ -1)
Common to all, as to conditions: compound concentration: 200 uM; treatment time: 3 h

One assay concerns the target T1, USP42 (UniProt Q9H9J4).
T1 sequence (whole entry): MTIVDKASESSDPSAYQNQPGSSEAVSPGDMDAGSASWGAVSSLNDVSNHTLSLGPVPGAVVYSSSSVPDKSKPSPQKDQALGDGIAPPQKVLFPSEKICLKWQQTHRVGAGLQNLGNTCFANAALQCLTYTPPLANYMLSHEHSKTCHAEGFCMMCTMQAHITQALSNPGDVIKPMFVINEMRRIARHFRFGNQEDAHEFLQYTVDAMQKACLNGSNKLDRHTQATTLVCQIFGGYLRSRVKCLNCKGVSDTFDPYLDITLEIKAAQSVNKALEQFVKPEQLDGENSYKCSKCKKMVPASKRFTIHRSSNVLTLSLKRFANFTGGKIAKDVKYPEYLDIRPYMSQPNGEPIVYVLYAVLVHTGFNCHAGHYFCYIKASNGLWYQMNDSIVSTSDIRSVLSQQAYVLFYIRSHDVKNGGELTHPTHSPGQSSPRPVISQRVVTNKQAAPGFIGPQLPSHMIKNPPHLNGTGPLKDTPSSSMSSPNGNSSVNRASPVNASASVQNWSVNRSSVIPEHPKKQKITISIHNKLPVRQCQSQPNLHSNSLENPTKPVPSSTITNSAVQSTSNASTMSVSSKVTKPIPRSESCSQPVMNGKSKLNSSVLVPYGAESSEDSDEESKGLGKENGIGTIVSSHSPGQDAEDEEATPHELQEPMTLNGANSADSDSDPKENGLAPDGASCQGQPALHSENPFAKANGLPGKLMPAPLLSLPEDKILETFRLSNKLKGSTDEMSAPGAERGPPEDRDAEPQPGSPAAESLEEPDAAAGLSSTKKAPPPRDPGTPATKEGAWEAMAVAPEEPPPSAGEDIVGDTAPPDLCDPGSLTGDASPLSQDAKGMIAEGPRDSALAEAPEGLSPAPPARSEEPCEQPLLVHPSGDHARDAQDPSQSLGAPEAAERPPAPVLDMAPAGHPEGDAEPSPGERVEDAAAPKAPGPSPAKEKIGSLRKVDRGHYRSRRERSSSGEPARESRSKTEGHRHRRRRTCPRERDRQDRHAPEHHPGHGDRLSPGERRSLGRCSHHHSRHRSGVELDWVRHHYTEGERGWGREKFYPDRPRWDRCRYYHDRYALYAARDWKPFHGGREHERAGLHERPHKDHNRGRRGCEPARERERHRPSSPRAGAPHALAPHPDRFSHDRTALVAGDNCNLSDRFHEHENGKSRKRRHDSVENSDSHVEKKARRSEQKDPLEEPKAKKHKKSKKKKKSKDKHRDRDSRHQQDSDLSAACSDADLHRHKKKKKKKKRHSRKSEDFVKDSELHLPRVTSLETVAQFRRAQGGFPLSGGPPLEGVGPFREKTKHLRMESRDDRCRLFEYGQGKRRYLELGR
In a few lines:
(§1)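 Global-median-normalised Spectronaut label-free quantities were compared by unpaired t-test, and values are average log2 ratios of fragment over vehicle. Only proteins with ≥2 unique peptides were used. HEK293T lysate (495 µg per sample) was treated in triplicate with fragment at 200 µM or vehicle for 3 h and then with Biotin-Ahx-Ub-VS at 0.5 µM final for 1 h. Labelled DUBs were then NeutrAvidin-enriched, digested with LysC and trypsin, and run by diaPASEF LC-MS/MS.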

In the next assay the target is USP46 (UniProt P62068). In a few lines: as §1
The target in the next assay is T2, USP47 (UniProt Q96K76).
T2 sequence (whole entry): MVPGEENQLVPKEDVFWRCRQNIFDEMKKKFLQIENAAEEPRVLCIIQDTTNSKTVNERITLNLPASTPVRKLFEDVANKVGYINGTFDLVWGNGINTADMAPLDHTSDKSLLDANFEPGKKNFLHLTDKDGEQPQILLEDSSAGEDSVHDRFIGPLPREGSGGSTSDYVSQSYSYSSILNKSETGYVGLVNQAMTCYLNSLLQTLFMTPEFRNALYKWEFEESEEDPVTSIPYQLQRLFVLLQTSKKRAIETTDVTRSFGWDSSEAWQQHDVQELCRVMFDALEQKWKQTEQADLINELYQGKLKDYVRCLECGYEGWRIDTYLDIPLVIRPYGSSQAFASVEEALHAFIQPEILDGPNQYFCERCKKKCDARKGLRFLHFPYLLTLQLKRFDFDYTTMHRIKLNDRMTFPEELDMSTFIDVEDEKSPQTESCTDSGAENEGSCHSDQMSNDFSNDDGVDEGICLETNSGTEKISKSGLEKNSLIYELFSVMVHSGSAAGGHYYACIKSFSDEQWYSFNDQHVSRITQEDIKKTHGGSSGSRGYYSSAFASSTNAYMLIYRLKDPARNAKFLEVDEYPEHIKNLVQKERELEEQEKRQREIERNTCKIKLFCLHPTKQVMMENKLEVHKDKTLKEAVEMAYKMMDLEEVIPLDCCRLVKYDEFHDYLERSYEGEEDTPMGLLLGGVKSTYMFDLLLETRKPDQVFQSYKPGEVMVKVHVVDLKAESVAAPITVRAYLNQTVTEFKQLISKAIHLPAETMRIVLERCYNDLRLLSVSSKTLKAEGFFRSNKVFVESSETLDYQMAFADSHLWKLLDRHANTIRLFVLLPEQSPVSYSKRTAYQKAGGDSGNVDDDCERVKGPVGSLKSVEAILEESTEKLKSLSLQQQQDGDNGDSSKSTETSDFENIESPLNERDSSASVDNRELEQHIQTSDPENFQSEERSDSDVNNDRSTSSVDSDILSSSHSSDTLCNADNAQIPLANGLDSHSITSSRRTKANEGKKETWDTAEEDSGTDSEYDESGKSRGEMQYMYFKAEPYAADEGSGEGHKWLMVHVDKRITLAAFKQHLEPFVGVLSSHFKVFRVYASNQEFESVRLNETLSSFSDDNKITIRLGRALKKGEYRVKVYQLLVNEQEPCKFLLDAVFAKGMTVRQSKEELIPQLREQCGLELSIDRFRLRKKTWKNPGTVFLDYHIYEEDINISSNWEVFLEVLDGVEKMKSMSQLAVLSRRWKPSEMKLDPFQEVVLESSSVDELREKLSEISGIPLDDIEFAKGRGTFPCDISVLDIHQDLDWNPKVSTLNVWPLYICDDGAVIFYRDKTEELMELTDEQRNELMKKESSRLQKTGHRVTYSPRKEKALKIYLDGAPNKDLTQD
In a few lines: as §1

In another assay the target is T3, USP48 (UniProt Q86UV5).
T3 sequence (whole entry): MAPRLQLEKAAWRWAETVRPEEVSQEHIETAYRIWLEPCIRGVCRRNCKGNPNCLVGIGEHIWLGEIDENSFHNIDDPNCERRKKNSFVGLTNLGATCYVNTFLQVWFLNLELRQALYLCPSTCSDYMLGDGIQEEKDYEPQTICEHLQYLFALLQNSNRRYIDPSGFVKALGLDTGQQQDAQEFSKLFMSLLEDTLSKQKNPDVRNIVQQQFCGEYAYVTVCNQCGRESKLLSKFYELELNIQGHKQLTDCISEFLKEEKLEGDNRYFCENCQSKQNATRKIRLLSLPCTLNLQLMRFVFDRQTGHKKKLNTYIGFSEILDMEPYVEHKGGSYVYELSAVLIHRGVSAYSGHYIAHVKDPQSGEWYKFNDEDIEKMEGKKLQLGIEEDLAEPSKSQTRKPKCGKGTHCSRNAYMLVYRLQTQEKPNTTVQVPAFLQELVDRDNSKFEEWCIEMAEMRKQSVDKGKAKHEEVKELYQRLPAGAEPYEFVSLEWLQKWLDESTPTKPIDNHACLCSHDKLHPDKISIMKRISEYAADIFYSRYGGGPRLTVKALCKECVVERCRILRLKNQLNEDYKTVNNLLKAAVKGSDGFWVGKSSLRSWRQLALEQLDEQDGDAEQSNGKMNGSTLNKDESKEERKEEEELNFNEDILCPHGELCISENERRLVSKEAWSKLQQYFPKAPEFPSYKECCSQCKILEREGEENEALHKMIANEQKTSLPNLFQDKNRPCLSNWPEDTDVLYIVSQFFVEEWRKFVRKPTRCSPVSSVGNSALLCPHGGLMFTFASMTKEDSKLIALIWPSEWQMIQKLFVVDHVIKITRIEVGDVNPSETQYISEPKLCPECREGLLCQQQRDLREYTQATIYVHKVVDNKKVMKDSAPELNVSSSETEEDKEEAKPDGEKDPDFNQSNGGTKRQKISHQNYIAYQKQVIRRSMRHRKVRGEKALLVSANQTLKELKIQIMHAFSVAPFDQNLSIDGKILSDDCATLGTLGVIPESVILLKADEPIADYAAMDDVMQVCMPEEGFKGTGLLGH
In a few lines:
as §1

A further assay addresses T4, USP5 (UniProt P45974).
T4 sequence (whole entry): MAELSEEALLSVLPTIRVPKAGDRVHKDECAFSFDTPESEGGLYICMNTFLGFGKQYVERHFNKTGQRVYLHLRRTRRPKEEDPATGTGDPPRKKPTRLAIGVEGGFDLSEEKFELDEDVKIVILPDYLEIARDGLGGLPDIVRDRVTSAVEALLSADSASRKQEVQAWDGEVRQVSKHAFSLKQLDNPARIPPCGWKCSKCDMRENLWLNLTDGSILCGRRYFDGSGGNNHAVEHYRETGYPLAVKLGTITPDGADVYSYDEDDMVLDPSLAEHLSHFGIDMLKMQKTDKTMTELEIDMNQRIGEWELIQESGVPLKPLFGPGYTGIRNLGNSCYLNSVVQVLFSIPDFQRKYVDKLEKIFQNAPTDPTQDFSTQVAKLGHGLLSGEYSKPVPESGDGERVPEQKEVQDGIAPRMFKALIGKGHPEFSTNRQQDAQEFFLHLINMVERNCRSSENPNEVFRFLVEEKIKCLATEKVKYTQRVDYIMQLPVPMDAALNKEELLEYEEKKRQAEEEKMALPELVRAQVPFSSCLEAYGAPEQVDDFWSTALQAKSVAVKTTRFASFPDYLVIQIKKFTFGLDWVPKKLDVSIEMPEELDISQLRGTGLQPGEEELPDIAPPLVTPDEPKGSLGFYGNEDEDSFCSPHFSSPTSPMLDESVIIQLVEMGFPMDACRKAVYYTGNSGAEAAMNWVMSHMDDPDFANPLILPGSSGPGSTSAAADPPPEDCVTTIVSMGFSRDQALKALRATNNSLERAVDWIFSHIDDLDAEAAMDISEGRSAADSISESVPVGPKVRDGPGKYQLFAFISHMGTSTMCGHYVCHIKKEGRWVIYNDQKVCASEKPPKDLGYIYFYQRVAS
In a few lines: as §1

A further assay addresses USP54 (UniProt Q70EL1). In a few lines:
as §1

The target in a further assay is USP7 (UniProt Q93009). In a few lines:
as §1

Another assay has as its target T5, USP8 (UniProt P40818).
T5 sequence (whole entry): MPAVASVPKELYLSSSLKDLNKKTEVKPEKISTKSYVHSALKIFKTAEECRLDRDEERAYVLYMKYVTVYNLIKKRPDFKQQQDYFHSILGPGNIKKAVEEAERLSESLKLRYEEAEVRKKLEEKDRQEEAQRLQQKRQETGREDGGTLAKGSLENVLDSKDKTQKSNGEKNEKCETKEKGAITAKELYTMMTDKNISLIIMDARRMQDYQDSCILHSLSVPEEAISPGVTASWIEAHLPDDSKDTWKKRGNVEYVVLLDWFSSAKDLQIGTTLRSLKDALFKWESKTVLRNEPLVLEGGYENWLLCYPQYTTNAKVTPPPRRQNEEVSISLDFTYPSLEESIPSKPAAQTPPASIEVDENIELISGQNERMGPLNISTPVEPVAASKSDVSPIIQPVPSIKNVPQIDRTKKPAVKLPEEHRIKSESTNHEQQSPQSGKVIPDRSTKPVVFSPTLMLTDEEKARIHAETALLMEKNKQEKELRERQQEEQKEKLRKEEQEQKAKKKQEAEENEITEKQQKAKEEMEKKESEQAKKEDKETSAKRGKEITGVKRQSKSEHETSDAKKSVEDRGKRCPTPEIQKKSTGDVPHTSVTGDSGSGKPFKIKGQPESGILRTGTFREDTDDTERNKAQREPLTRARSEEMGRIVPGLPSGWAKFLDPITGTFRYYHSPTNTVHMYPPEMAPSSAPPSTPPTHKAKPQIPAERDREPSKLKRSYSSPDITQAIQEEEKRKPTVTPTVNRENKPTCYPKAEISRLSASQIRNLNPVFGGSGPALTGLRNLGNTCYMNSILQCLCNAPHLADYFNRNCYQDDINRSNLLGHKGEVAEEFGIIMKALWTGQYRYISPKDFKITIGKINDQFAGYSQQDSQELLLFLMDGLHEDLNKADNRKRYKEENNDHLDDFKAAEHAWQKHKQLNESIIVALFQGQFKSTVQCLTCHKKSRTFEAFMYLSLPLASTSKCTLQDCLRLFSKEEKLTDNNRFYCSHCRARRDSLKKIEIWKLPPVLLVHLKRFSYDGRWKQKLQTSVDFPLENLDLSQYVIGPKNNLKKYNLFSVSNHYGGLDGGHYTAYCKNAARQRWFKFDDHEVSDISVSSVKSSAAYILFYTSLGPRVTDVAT
In a few lines: as §1

In the next assay the target is USP9X (UniProt Q93008). In a few lines: as §1
Another assay concerns the target UniProt O00487. In a few lines: as §1

The structures appear in SMILES notation. Unmarked numbers belong to inactive results.

Sequence of USP7 (Q93009 whole entry, looked up): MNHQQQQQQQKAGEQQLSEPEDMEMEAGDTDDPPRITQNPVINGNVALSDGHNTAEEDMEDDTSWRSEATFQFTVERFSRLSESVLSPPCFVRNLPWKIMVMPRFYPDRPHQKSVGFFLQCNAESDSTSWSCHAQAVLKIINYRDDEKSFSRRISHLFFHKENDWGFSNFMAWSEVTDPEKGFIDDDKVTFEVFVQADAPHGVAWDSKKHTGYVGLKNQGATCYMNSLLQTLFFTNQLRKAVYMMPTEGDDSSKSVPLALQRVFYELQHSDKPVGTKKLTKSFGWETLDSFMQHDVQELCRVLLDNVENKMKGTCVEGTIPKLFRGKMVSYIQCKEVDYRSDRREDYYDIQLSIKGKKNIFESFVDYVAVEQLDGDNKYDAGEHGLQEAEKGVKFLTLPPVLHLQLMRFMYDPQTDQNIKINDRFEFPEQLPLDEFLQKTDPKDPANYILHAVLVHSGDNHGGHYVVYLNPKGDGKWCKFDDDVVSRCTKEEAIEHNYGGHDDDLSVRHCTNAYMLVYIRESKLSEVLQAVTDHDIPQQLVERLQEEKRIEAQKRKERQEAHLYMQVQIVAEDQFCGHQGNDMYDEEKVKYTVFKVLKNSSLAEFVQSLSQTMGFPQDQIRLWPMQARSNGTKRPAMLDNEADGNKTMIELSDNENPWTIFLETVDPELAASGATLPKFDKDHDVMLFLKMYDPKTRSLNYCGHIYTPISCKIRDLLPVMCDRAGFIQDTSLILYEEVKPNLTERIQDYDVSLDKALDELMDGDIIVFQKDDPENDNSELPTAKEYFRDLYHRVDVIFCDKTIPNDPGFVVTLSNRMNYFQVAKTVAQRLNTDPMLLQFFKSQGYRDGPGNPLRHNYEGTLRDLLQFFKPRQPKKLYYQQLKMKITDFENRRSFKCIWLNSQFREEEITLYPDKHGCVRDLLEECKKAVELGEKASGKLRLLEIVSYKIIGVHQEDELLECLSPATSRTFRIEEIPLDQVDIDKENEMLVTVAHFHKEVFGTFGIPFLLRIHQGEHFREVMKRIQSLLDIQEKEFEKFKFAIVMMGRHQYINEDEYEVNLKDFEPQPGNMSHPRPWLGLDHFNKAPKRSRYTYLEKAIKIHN
Sequence of USP9X (Q93008 whole entry): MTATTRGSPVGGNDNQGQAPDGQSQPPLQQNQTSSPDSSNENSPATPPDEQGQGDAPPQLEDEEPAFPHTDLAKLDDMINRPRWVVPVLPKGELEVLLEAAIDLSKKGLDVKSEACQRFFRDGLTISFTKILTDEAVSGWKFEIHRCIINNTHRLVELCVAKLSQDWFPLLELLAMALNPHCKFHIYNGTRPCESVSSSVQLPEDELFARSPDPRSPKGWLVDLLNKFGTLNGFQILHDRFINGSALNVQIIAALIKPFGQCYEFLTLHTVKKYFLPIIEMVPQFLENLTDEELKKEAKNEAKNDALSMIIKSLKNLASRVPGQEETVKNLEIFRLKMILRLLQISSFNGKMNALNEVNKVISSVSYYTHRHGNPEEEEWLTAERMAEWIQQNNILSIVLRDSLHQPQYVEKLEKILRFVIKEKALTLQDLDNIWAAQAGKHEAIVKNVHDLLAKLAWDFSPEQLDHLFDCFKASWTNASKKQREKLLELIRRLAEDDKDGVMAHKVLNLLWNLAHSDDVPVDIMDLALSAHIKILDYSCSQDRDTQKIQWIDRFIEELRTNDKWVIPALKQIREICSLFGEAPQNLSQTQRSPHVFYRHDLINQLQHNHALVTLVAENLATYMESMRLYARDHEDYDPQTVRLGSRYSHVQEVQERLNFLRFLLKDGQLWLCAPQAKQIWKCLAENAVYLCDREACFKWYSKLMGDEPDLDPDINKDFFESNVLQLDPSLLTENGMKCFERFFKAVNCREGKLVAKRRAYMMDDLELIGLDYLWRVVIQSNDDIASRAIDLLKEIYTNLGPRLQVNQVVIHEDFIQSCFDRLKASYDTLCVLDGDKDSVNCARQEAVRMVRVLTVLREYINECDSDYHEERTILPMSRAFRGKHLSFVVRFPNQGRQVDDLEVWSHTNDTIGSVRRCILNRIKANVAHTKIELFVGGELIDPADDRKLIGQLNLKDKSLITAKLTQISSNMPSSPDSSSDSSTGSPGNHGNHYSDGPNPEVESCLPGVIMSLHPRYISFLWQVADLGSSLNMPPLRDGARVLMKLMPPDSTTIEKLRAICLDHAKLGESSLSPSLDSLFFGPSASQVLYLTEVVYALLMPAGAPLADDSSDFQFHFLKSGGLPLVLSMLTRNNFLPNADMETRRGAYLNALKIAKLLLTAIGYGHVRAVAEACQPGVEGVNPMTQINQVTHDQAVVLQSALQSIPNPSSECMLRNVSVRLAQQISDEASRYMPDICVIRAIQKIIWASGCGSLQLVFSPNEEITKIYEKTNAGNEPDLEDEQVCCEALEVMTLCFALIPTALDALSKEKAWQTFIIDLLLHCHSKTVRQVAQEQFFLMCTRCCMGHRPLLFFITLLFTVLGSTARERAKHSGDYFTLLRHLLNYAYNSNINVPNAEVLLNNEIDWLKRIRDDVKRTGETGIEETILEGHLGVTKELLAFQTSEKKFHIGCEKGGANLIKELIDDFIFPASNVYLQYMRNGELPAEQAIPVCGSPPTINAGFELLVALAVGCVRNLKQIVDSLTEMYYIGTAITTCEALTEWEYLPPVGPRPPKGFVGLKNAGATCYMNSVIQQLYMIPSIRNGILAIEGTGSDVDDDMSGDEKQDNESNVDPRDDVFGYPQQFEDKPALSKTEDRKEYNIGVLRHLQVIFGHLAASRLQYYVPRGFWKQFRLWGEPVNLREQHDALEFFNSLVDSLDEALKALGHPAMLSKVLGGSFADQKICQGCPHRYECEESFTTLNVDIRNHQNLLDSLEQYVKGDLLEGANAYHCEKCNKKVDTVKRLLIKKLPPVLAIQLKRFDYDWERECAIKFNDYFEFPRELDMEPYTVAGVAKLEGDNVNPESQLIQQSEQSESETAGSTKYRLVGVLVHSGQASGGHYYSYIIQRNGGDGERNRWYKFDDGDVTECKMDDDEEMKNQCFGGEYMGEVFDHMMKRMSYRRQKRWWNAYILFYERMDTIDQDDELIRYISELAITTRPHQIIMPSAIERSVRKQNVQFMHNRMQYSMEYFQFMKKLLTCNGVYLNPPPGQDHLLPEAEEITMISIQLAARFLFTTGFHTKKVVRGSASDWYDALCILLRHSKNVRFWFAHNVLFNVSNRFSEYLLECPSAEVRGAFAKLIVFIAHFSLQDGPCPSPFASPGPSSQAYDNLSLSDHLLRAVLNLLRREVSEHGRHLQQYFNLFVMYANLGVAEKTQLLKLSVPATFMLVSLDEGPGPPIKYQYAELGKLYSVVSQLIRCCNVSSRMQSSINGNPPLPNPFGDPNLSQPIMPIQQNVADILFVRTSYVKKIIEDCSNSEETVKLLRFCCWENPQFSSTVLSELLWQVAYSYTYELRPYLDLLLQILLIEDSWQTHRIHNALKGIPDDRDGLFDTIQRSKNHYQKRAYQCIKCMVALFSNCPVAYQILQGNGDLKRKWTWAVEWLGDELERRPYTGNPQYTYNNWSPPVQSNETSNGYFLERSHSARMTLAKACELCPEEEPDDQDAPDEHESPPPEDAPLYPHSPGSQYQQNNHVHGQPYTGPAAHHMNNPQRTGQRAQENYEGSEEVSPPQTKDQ
Sequence of UniProt O00487 (O00487 whole entry): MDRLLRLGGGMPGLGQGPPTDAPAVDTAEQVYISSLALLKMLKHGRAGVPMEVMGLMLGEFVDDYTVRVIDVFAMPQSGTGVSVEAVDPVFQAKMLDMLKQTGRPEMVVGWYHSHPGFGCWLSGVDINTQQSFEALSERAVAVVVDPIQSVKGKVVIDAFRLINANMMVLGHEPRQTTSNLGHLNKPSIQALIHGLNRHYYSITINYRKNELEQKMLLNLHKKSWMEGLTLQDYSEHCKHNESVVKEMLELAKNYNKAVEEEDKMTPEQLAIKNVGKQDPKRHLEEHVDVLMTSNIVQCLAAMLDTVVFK
Sequence of USP46 (P62068 whole entry): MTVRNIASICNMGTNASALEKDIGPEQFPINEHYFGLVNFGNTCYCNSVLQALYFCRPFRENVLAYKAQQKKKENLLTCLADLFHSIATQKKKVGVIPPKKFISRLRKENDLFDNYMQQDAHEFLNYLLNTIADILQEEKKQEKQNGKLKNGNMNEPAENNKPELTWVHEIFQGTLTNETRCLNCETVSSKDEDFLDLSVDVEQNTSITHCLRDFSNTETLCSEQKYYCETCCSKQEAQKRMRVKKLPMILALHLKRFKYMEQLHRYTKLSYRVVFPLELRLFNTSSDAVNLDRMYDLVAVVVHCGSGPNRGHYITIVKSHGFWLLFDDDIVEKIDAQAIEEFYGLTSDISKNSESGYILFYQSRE

Turning to `O=C(CCl)Nc1cc(Cl)ccc1-n1cncn1`, the “log2 ratio of Biotin-Ahx-Ub-VS probe labelling” value (“log2 ratio” below) was 0.477 in the assay with USP42; -0.691 in the assay with USP46; -0.4 with USP47; -0.638 in the assay with USP48; -0.61 with USP5; 0.943 with USP54. For the same molecule, the “log2 ratio” value was -1.33 (active) with USP7, -0.73 with USP8, -1.04 (active) in the assay with USP9X and -0.13 in the assay with UniProt O00487.

`O=C(CCl)N1CCC(S(=O)(=O)c2ccc(F)cc2)CC1`: the “log2 ratio” value with USP42 was -0.133; in the assay with USP46, -0.0321; with USP47, -0.145; with USP48 it was -0.355; in the assay with USP5 it was 0.248; with USP54 it was 0.501. For the same molecule, the “log2 ratio” value with USP7 was -0.535; with USP8 it was -0.0595; in the assay with USP9X, -0.118; with UniProt O00487 it was 0.043.
